# Test results: the supplement of paper PMC4466140
# Experiments:
# Test in all cases: SPOT peptide array binding signal intensity (averaged, normalized) (arbitrary units (background-subtracted, floor 0; scale differs between SH3 domains)); higher = stronger binding of the SH3 domain to the peptide
# [1] = biological target: AgAbp1
# In short: (§1)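 GST-fused SH3 domains, from four yeast species, were produced in E. coli BL21(DE3) and captured on glutathione Sepharose. Membranes of cellulose carrying synthetic 15-mer peptides, in which cysteines had been replaced by serines, were exposed to each domain at 10 μg/ml overnight at 4°C in TBS-based blocking buffer. After anti-GST antibody, an HRP anti-mouse secondary and luminol, spots were imaged and quantified using Genespotter. Binding signal is normalized and background-subtracted spot intensity, averaged over replicates, in arbitrary units that differ between domains.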
# [2] = biological target: AgBbc1
# In short: as §1
# [3] = biological target: AgBem1-D1
# In short: as §1
# [4] = biological target: AgBzz1-D1
# In short: as §1
# [5] = biological target: AgBzz1-D2
# In short: as §1
# [6] = biological target: AgCyk3
# In short: as §1
# [7] = biological target: AgFus1
# In short: as §1
# [8] = biological target: AgHof1
# In short: as §1
# [9] = biological target: AgHse1
# In short: as §1
# [10] = biological target: AgLsb1
# In short: as §1
# [11] = biological target: AgLsb4
# In short: as §1
# [12] = biological target: AgMyo5
# In short: as §1
# [13] = biological target: AgNbp2
# In short: as §1
# [14] = biological target: AgRvs167
# In short: as §1
# [15] = biological target: AgSho1
# In short: as §1
# [16] = biological target: AgSla1-D1-D2
# In short: as §1
# [17] = biological target: AgSla1-D3
# In short: as §1
# [18] = biological target: CaAbp1-D1
# In short: as §1
# [19] = biological target: CaAbp1-D2
# In short: as §1
# [20] = biological target: CaBbc1
# In short: as §1
# [21] = biological target: CaBem1-D1
# In short: as §1
# [22] = biological target: CaBzz1-D1
# In short: as §1
# [23] = biological target: CaBzz1-D2
# In short: as §1
# [24] = biological target: CaCyk3
# In short: as §1
# [25] = biological target: CaFus1
# In short: as §1
# [26] = biological target: CaHof1
# In short: as §1
# [27] = biological target: CaHse1
# In short: as §1
# [28] = biological target: CaLsb1
# In short: as §1
# [29] = biological target: CaLsb4
# In short: as §1
# [30] = biological target: CaMyo5
# In short: as §1
# [31] = biological target: CaNbp2
# In short: as §1
# [32] = biological target: CaRvs167
# In short: as §1
# [33] = biological target: CaRvs167-3
# In short: as §1
# [34] = biological target: CaSho1
# In short: as §1
# [35] = biological target: CaSla1-D1-D2
# In short: as §1
# [36] = biological target: CaSla1-D3
# In short: as §1
# [37] = biological target: ScAbp1
# In short: as §1
# [38] = biological target: ScBbc1
# In short: as §1
# [39] = biological target: ScBem1-D1
# In short: as §1
# [40] = biological target: ScBzz1-D1
# In short: as §1
# [41] = biological target: ScBzz1-D2
# In short: as §1
# [42] = biological target: ScCyk3
# In short: as §1
# [43] = biological target: ScFus1
# In short: as §1
# [44] = biological target: ScHof1
# In short: as §1
# [45] = biological target: ScHse1
# In short: as §1
# [46] = biological target: ScLsb1
# In short: as §1
# [47] = biological target: ScLsb2
# In short: as §1
# [48] = biological target: ScLsb3
# In short: as §1
# [49] = biological target: ScLsb4
# In short: as §1
# [50] = biological target: ScMyo3
# In short: as §1
# [51] = biological target: ScMyo5
# In short: as §1
# [52] = biological target: ScNbp2
# In short: as §1
# [53] = biological target: ScPex13
# In short: as §1
# [54] = biological target: ScRvs167
# In short: as §1
# [55] = biological target: ScSho1
# In short: as §1
# [56] = biological target: ScSla1-D1-D2
# In short: as §1
# [57] = biological target: ScSla1-D3
# In short: as §1
# [58] = biological target: SpAbp1-D1
# In short: as §1
# [59] = biological target: SpBbc1
# In short: as §1
# [60] = biological target: SpBzz1-D1
# In short: as §1
# [61] = biological target: SpBzz1-D2
# In short: as §1
# [62] = biological target: SpCyk3
# In short: as §1
# [63] = biological target: SpHof1
# In short: as §1
# [64] = biological target: SpHof1-2
# In short: as §1
# [65] = biological target: SpHof1-3
# In short: as §1
# [66] = biological target: SpHse1
# In short: as §1
# [67] = biological target: SpLsb1
# In short: as §1
# [68] = biological target: SpLsb4
# In short: as §1
# [69] = biological target: SpMyo1
# In short: as §1
# [70] = biological target: SpNbp2
# In short: as §1
# [71] = biological target: SpPex13
# In short: as §1
# [72] = biological target: SpRvs167
# In short: as §1
# [73] = biological target: SpSla1-D1-D2
# In short: as §1
# [74] = biological target: SpSla1-D3
# In short: as §1
binder,measurement,setting,value
TKPTPPPKPSHLKPK,SPOT peptide array binding signal intensity,[1],784
same,SPOT peptide array binding signal intensity,[2],125
same,SPOT peptide array binding signal intensity,[3],≤ 0
same,SPOT peptide array binding signal intensity,[4],150
same,SPOT peptide array binding signal intensity,[5],13
same,SPOT peptide array binding signal intensity,[6],0.5
same,SPOT peptide array binding signal intensity,[7],≤ 0
same,SPOT peptide array binding signal intensity,[8],3.5
same,SPOT peptide array binding signal intensity,[9],18
same,SPOT peptide array binding signal intensity,[10],0.5
same,SPOT peptide array binding signal intensity,[11],≤ 0
same,SPOT peptide array binding signal intensity,[12],≤ 0
same,SPOT peptide array binding signal intensity,[13],≤ 0
same,SPOT peptide array binding signal intensity,[14],2.67
same,SPOT peptide array binding signal intensity,[15],72
same,SPOT peptide array binding signal intensity,[16],≤ 0
same,SPOT peptide array binding signal intensity,[17],≤ 0
same,SPOT peptide array binding signal intensity,[18],655
same,SPOT peptide array binding signal intensity,[19],1210
same,SPOT peptide array binding signal intensity,[20],159
same,SPOT peptide array binding signal intensity,[21],≤ 0
same,SPOT peptide array binding signal intensity,[22],1030
same,SPOT peptide array binding signal intensity,[23],357
same,SPOT peptide array binding signal intensity,[24],≤ 0
same,SPOT peptide array binding signal intensity,[25],≤ 0
same,SPOT peptide array binding signal intensity,[26],1.5
same,SPOT peptide array binding signal intensity,[27],5.75
same,SPOT peptide array binding signal intensity,[28],0.5
same,SPOT peptide array binding signal intensity,[29],≤ 0
same,SPOT peptide array binding signal intensity,[30],1
same,SPOT peptide array binding signal intensity,[31],≤ 0
same,SPOT peptide array binding signal intensity,[32],4
same,SPOT peptide array binding signal intensity,[33],6
same,SPOT peptide array binding signal intensity,[34],44.5
same,SPOT peptide array binding signal intensity,[35],9.5
same,SPOT peptide array binding signal intensity,[36],0.5
same,SPOT peptide array binding signal intensity,[37],1010
same,SPOT peptide array binding signal intensity,[38],≤ 0
same,SPOT peptide array binding signal intensity,[39],1.5
same,SPOT peptide array binding signal intensity,[40],4
same,SPOT peptide array binding signal intensity,[41],59.5
same,SPOT peptide array binding signal intensity,[42],≤ 0
same,SPOT peptide array binding signal intensity,[43],7.5
same,SPOT peptide array binding signal intensity,[44],2
same,SPOT peptide array binding signal intensity,[45],4
same,SPOT peptide array binding signal intensity,[46],0.5
same,SPOT peptide array binding signal intensity,[47],≤ 0
same,SPOT peptide array binding signal intensity,[48],1800
same,SPOT peptide array binding signal intensity,[49],≤ 0
same,SPOT peptide array binding signal intensity,[50],0.5
same,SPOT peptide array binding signal intensity,[51],≤ 0
same,SPOT peptide array binding signal intensity,[52],13
same,SPOT peptide array binding signal intensity,[53],981
same,SPOT peptide array binding signal intensity,[54],4.17
same,SPOT peptide array binding signal intensity,[55],1320
same,SPOT peptide array binding signal intensity,[56],11
same,SPOT peptide array binding signal intensity,[57],1.75
same,SPOT peptide array binding signal intensity,[58],481
same,SPOT peptide array binding signal intensity,[59],0.5
same,SPOT peptide array binding signal intensity,[60],344
same,SPOT peptide array binding signal intensity,[61],≤ 0
same,SPOT peptide array binding signal intensity,[62],≤ 0
same,SPOT peptide array binding signal intensity,[63],2
same,SPOT peptide array binding signal intensity,[64],≤ 0
same,SPOT peptide array binding signal intensity,[65],64
same,SPOT peptide array binding signal intensity,[66],9.25
same,SPOT peptide array binding signal intensity,[67],251
same,SPOT peptide array binding signal intensity,[68],43.5
same,SPOT peptide array binding signal intensity,[69],≤ 0
same,SPOT peptide array binding signal intensity,[70],2.5
same,SPOT peptide array binding signal intensity,[71],7
same,SPOT peptide array binding signal intensity,[72],142
same,SPOT peptide array binding signal intensity,[73],≤ 0
same,SPOT peptide array binding signal intensity,[74],2.5
WTQRRGPLVVYAEDN,SPOT peptide array binding signal intensity,[61],≤ 0
same,SPOT peptide array binding signal intensity,[62],7
same,SPOT peptide array binding signal intensity,[63],29.5
same,SPOT peptide array binding signal intensity,[64],22.5
same,SPOT peptide array binding signal intensity,[65],23
same,SPOT peptide array binding signal intensity,[66],66.2
same,SPOT peptide array binding signal intensity,[67],≤ 0
same,SPOT peptide array binding signal intensity,[68],31
same,SPOT peptide array binding signal intensity,[69],16
same,SPOT peptide array binding signal intensity,[70],2
same,SPOT peptide array binding signal intensity,[71],19
same,SPOT peptide array binding signal intensity,[72],16
same,SPOT peptide array binding signal intensity,[73],3
same,SPOT peptide array binding signal intensity,[74],6
